Among the test systems are HCT-15 colon; HT29 colon; SNB-75 CNS; SNB-19 CNS; U251 CNS; PC-3 prostate; SK-MEL-5 melanoma; UACC-62 melanoma; LOX IMVI melanoma; SK-MEL-28 melanoma; SK-MEL-2 melanoma; EKVX NSCLC; SN12C renal; UO-31 renal; TK-10 renal; ACHN renal; CAKI-1 renal; A498 renal; CCRF-CEM leukemia; MOLT-4 leukemia.
Experiment in all cases: NCI-60 one-dose screen, 48 h (100 = growth as untreated, 0 = no growth, -100 = all killed)
Common to all, as to conditions: 10 µM unless noted

Growth data for 8 compounds are collected here from PubChem BioAssay (NCI).

Compounds without any hit were thinned out: in the full panel of roughly 83,000, 20% have a hit.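 Assay: single dose, 48 h. Readout: percent growth (0 = no net growth; negative = cell death). Active: <10.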 Unmarked numbers belong to inactive results. Active and inactive are the calls of the source.

`CC(=O)/C(N=Nc1ccc2oc(=O)ccc2c1)=C(\C)O`: the growth with HCT-15 colon was 16.5%; with HT29 colon, 24.4%; in the assay with SNB-75 CNS, 67.8%; in the assay on SNB-19 CNS it was 29%; with U251 CNS it was 23.3%; with PC-3 prostate, 20.7%. For the same compound, the growth in the assay on SK-MEL-5 melanoma was 9.01% (active); in the assay with UACC-62 melanoma it was 33.8%; with LOX IMVI melanoma it was 19%; in the assay with SK-MEL-28 melanoma it was 47.3%; in the assay on SK-MEL-2 melanoma it was 0.338% (active); in the assay on EKVX NSCLC, 30.8%. Besides, the growth was 35.6% in the assay with SN12C renal; 15.4% with UO-31 renal; 23.8% in the assay with TK-10 renal; 18.2% with ACHN renal; 33.3% in the assay with CAKI-1 renal; 29.8% in the assay with A498 renal. The growth in the assay on CCRF-CEM leukemia was 13.1%; in the assay on MOLT-4 leukemia, 16.4%.
Turning to `CC(=O)Nc1ccccc1-c1nc2ccccc2s1`, the growth was 96.7% in the assay with HCT-15 colon; 105% in the assay on HT29 colon; 69.8% in the assay on SNB-75 CNS; 94.6% in the assay on SNB-19 CNS; 108% with U251 CNS; 102% with PC-3 prostate. Also, the growth in the assay on SK-MEL-5 melanoma is 99%; with UACC-62 melanoma it was 94.3%; in the assay with LOX IMVI melanoma it was 97.3%; in the assay with SK-MEL-28 melanoma, 112%; in the assay with SK-MEL-2 melanoma it was 104%; with EKVX NSCLC, 96.1%. In addition, the growth is 92.5% in the assay on SN12C renal; 89.1% in the assay on UO-31 renal; 97.7% with TK-10 renal; 102% in the assay with ACHN renal; 95.4% in the assay on CAKI-1 renal; 84.4% with A498 renal. Moreover, the growth was 98.4% with CCRF-CEM leukemia and 104% with MOLT-4 leukemia.
For `C#Cc1nc(/C=C/C(=O)NO)cs1`, the growth was 76.3% in the assay on HCT-15 colon; 7.85% (active) with HT29 colon; -94.4% (active) with SNB-75 CNS; 93.4% in the assay with SNB-19 CNS; -5.41% (active) in the assay with U251 CNS; 70.5% in the assay on PC-3 prostate. For the same compound, the growth in the assay on SK-MEL-5 melanoma is 63.3%; in the assay with UACC-62 melanoma, 57.9%; in the assay on LOX IMVI melanoma, -90.7% (active); with SK-MEL-28 melanoma, 60.9%; with SK-MEL-2 melanoma, 81.5%; in the assay on EKVX NSCLC, 85.2%. Moreover, the growth in the assay with SN12C renal is 91.6%; in the assay with UO-31 renal, -94% (active); in the assay on TK-10 renal it was 43%; in the assay with ACHN renal, -81.9% (active); with CAKI-1 renal it was -94.9% (active); in the assay on A498 renal, 17.9%. Moreover, the growth in the assay on CCRF-CEM leukemia is -45.7% (active); in the assay with MOLT-4 leukemia, -45.3% (active).
In the case of `N#Cc1nc(-c2ccccc2)oc1N1CCC(C2(C(F)(F)F)N=N2)CC1`, the growth in the assay on HCT-15 colon is 102%; in the assay on HT29 colon, 102%; with SNB-75 CNS, 98.7%; in the assay on SNB-19 CNS, 102%; in the assay with U251 CNS, 97.5%; in the assay with PC-3 prostate it was 97%. The growth was 99.2% in the assay on SK-MEL-5 melanoma; 93.4% in the assay on UACC-62 melanoma; 97.1% in the assay with LOX IMVI melanoma; 119% with SK-MEL-28 melanoma; 97.8% in the assay with SK-MEL-2 melanoma; 92.1% in the assay on EKVX NSCLC. For the same compound, the growth with SN12C renal was 119%; in the assay on UO-31 renal, 82%; with TK-10 renal, 116%; in the assay with ACHN renal, 102%; in the assay with CAKI-1 renal, 84.8%; with A498 renal, 85.4%. In addition, the growth with CCRF-CEM leukemia was 102%; with MOLT-4 leukemia, 101%.
Turning to `N#Cc1c(-c2ccc(Br)cc2)cc(-c2c[nH]c3ccccc23)nc1N`, the growth in the assay with HCT-15 colon is 16.8%; with HT29 colon, 27.4%; in the assay on SNB-75 CNS it was 37.9%; in the assay on SNB-19 CNS, 66.1%; in the assay on U251 CNS, 52.6%; in the assay on PC-3 prostate it was 55.2%. Besides, the growth with SK-MEL-5 melanoma is 58.9%; in the assay on UACC-62 melanoma, 64.9%; in the assay with LOX IMVI melanoma it was 28.7%; with SK-MEL-28 melanoma, 59.3%; in the assay on SK-MEL-2 melanoma, 39.6%; with EKVX NSCLC, 51.6%. For the same compound, the growth with SN12C renal was 66.3%; with UO-31 renal, 43.6%; in the assay on TK-10 renal it was 96.8%; in the assay with ACHN renal it was 57.4%; in the assay with CAKI-1 renal, 30.9%; in the assay on A498 renal, 63.7%. Further, the values for the growth in the assay on CCRF-CEM leukemia and in the assay with MOLT-4 leukemia were 34.1% and 41.4%, respectively.
Consider `Cc1ccc([C@H]2c3[nH]c4ccccc4c3C[C@H]3C(=O)N(CCCCCCC(=O)NO)CC(=O)N23)s1`, for which the growth in the assay with HCT-15 colon was 93.6%; in the assay on HT29 colon, 56%; in the assay on SNB-75 CNS, 35.8%; with SNB-19 CNS it was 62.7%; in the assay with U251 CNS, 65%; with PC-3 prostate it was 61.9%. In addition, the growth in the assay with SK-MEL-5 melanoma is 40.5%; in the assay with UACC-62 melanoma, 33.3%; in the assay on LOX IMVI melanoma, -93.2% (active); in the assay on SK-MEL-28 melanoma, 48.3%; with SK-MEL-2 melanoma, 84.9%; in the assay on EKVX NSCLC, 69.4%. For the same compound, the growth in the assay with SN12C renal is 85.1%; with UO-31 renal, 71.9%; in the assay with TK-10 renal, 64.2%; in the assay on ACHN renal, 85.5%; in the assay on CAKI-1 renal, 60.3%; in the assay on A498 renal, 76%. Besides, the growth in the assay with CCRF-CEM leukemia is 22%; in the assay on MOLT-4 leukemia it was 12.5%.
As for `COc1ccc(C2CC(c3cccc(OCCCCOc4cccc(C5=NOC(c6ccc(OC)cc6)C5)c4)c3)=NO2)cc1` (stereo not given), the growth was 77.3% with HCT-15 colon; 69.8% in the assay on HT29 colon; 101% in the assay on SNB-75 CNS; 92% in the assay on SNB-19 CNS; 77.3% in the assay with U251 CNS; 99.8% in the assay on PC-3 prostate. Also, the growth with SK-MEL-5 melanoma was 97.5%; in the assay with UACC-62 melanoma, 68.8%; with LOX IMVI melanoma, 17.9%; with SK-MEL-28 melanoma, 102%; in the assay with SK-MEL-2 melanoma it was 103%; with EKVX NSCLC, 102%. Besides, the growth in the assay on SN12C renal was 95.3%; in the assay on UO-31 renal, 79%; in the assay on TK-10 renal it was 104%; in the assay on ACHN renal, 104%; in the assay on CAKI-1 renal, 89%; with A498 renal it was 111%. Further, the growth was 72.8% with CCRF-CEM leukemia and 92.2% in the assay with MOLT-4 leukemia.
With `C=C(C)[C@@H]1CC[C@]2(COP(=O)(OCC)OCC)CC[C@]3(C)[C@H](CC[C@@H]4[C@@]5(C)CC[C@H](OP(=O)(OCC)OCC)C(C)(C)[C@@H]5CC[C@]43C)[C@@H]12`, the growth is 6.86% (active) in the assay on HCT-15 colon; 35.2% with HT29 colon; 75.3% in the assay with SNB-75 CNS; 50.7% in the assay on SNB-19 CNS; 42.2% with U251 CNS; 22.7% in the assay on PC-3 prostate. Moreover, the growth with SK-MEL-5 melanoma is 11.5%; in the assay with UACC-62 melanoma, 43.1%; with LOX IMVI melanoma it was 25.4%; in the assay with SK-MEL-28 melanoma it was 77.5%; with SK-MEL-2 melanoma it was 67.9%; with EKVX NSCLC, 26.6%. Moreover, the growth with SN12C renal was 33.4%; in the assay with UO-31 renal, 22.6%; in the assay on TK-10 renal, 68.5%; in the assay with ACHN renal it was 41.4%; in the assay with CAKI-1 renal, 35.2%; in the assay with A498 renal, 66.4%. Further, the growth in the assay on CCRF-CEM leukemia was 39.4%; with MOLT-4 leukemia it was 27.8%.
